Consider 59 compounds from PubChem BioAssay AID1439 (NMMLSC, 2008).

SMILES strings stand for the structures. Out of some 220,000 compounds screened, about 770 (0.35%) were called active. Another 15% or so got no clear call; they are omitted. Cut-off read from the data, not from the text of the source: active = binding response below about 49% or above about 150%; inconclusive = no clear call, values can overlap the other calls; inactive = in between. Shown is part of a subset that was picked to be rich in actives. Residues, ends and D or L forms follow the SMILES beside them. *: point of attachment. OPac = O=C(CO*)c1ccccc1; Bz = O=C(c1ccccc1)*

The target of this experiment is Guanine nucleotide-binding protein G(o) subunit alpha (Homo sapiens) (UniProt P09471). In words: compounds changing RGS7 association with Galphao – biochemical, multiplexed bead flow cytometry, primary screen (AID 1439).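 Note: fluorescent Galphao held in activated GDP-AlF4 state binding bead-coupled RGS7.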 To be noted: at 10 µM, actives lie on both sides. In general terms: A flow cytometer gives signals particle by particle.
Chain of Guanine nucleotide-binding protein G(o) subunit alpha (Homo sapiens) (P09471 whole entry, looked up): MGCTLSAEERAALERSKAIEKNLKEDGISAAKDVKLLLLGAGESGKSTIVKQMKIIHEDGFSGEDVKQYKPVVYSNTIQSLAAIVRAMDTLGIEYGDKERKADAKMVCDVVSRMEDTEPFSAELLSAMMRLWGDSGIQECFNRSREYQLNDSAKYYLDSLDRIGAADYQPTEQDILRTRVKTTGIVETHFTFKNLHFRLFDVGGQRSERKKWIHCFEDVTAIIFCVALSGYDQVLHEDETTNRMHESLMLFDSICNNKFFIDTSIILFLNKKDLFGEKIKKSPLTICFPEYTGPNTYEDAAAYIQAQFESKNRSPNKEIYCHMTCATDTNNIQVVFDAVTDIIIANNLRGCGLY
`O=C(NC1CC1)c1ccc2c(c1)NC(=O)c1ccccc1S2`: the binding response (% of control) was 191% (active).

For the compound `COC(=O)c1ccccc1OCC(=O)N1CCN(c2ccc(Cl)cc2)CC1`, the binding response (% of control) is 290% (active).

With `O=S(=O)(c1ccc(-c2ccccc2)cc1)N1CCCC1`, the binding response (% of control) was 106% (inactive).

With `C=CCN1C2CCCC1CC(NC(=S)Nc1cccc(OC)c1)C2` (centres undefined), the binding response (% of control) is 102% (inactive).

On to `O=C(COc1ccc(-c2ccccc2)cc1)NN=C1CCCC1`, for which the binding response (% of control) was 108% (inactive).

`O=C(Nc1ccn(Cc2ccc(F)cc2)n1)c1ccncc1`: the binding response (% of control) is 100% (inactive).

As for `COc1cc(/C=C/C(=O)N2c3ccccc3Sc3ccc(C(F)(F)F)cc32)cc(OC)c1OC`, the binding response (% of control) is 104% (inactive).

As to `CCCC1C(c2ccccc2)C(C#N)(C#N)C2(C#N)CC1(N)NC2=O` (centres undefined), the binding response (% of control) was 152% (active).

For `Cc1ccc(N2C(=O)C3C(c4ccccc4)(C2=O)C3(c2ccccc2)c2ccccc2)cc1` (centres undefined), the binding response (% of control) was 14.4% [inhibitor] (active).

Turning to `Cc1ccc(S(=O)(=O)N(C)CC(=O)NC2CCCC2)cc1`, the binding response (% of control) was 98.3% (inactive).

As to `CC(C)CC(=O)N1CCC(O)(CS(=O)(=O)Cc2ccccc2)CC1`, the binding response (% of control) is 103% (inactive).

For `O=C(CSc1nnc(-c2cccs2)n1Cc1ccccc1)N1CCc2ccccc2C1`, the binding response (% of control) is 102% (inactive).

Consider `Cc1ccc(Cn2ccc(NC(=O)C3C4CCC(C4)C3C(=O)O)n2)cc1` (centres undefined), for which the binding response (% of control) is 99.7% (inactive).

In the case of `CC(C)(C)CN1CCNC(=O)C1CC(=O)NC1Cc2ccccc2C1` (centres undefined), the binding response (% of control) was 85.9% (inactive).

On to `CCOC(=O)c1[nH]cnc1C(=O)Nc1ccccc1C`, for which the binding response (% of control) is 100% (inactive).

Turning to `O=C(Nc1cccc(Cl)c1N1CCOCC1)c1ccc2c(c1)OCCO2`, the binding response (% of control) is 108% (inactive).

Turning to `COc1cc(OC)cc(C(=O)NCCSCc2ccco2)c1`, the binding response (% of control) is 98.2% (inactive).

`Fc1ccc(COc2cccc(-c3n[nH]c(=S)o3)c2)cc1`: the binding response (% of control) is 103% (inactive).

On to `CC1CC(C)CN(CCC(=O)Nc2ccc3c(c2)CCC3)C1` (centres undefined), for which the binding response (% of control) is 104% (inactive).

As to `CN(CC(=O)NC1CCCCC1)S(=O)(=O)c1ccc(Br)s1`, the binding response (% of control) is 99.1% (inactive).

For `CN1CCNC(=O)C1CC(=O)NCCC1=CCCCC1` (centres undefined), the binding response (% of control) was 96.7% (inactive).

`CCOc1cc(C(=O)N2CCc3cc(OC)c(OC)cc3C2)ccc1OC(F)F`: the binding response (% of control) is 159% (active).

As for `CC(C)(O)C#Cc1ccc(C(=O)N2CCC(C(N)=O)(N3CCCCC3)CC2)cc1`, the binding response (% of control) was 101% (inactive).

In the case of `C=CCn1c(Cn2nnc3ccccc32)nnc1SCC(=O)N/N=C/c1cc(Br)cc(OC)c1O`, the binding response (% of control) is -19.4% [inhibitor] (active).

Turning to `Cn1c(=O)c2c(n(Cc3ccccc3)c1=O)NC(=O)C2CC(=O)N1CCc2ccccc2C1` (centres undefined), the binding response (% of control) is 13.5% [inhibitor] (active).

Regarding `O=C(CN1CCCCCC1)N1c2ccccc2Sc2ccc(C(F)(F)F)cc21`, the binding response (% of control) was 89.4% (inactive).

For `CN1CCN(Cc2c(O)ccc3c2oc(=O)c2ccccc23)CC1`, the binding response (% of control) was 99.2% (inactive).

For `O=[N+]([O-])c1ccc(Sc2n[nH]c(-c3ccco3)n2)nc1`, the binding response (% of control) was 105% (inactive).

On to `O=C(CC1SC(=Nc2ccccc2F)N(CCN2CCOCC2)C1=O)Nc1ccc(F)cc1F` (centres undefined), for which the binding response (% of control) was 87% (inactive).

For the compound `Cc1cc(C)n2nc(SCC(=O)NC(=O)NCc3ccco3)nc2n1`, the binding response (% of control) is 102% (inactive).

With `COc1cc(OC)nc(NC(=O)CCl)n1`, the binding response (% of control) is 100% (inactive).

For the compound `NS(=O)(=O)c1ccc(NC(=S)NNC(=O)c2cccs2)cc1`, the binding response (% of control) was 109% (inactive).

As for `CCCn1nnnc1NC(=O)COc1ccc(Cl)cc1C`, the binding response (% of control) is 17.1% [inhibitor] (active).

`CCC(=O)Nc1nc(OC)cc(OC)n1`: the binding response (% of control) is 99.2% (inactive).

On to `COC(=O)CNC(=O)c1ccc(OC2CCN(C(=O)C3CC3)CC2)cc1`, for which the binding response (% of control) is 105% (inactive).

On to `CSc1ccc(CN2C(=O)NC3(CCCCCC3)C2=O)cc1`, for which the binding response (% of control) was 219% (active).

As for `COc1cc2c(cc1OC)CN(C(=O)c1cc(=O)c3ccccc3o1)CC2`, the binding response (% of control) is 97.6% (inactive).

With `Cc1cc(C2=NNC(=Nc3ccc(S(=O)(=O)N4CCOCC4)cc3)SC2)c(C)n1CC1CCCO1` (centres undefined), the binding response (% of control) is 104% (inactive).

Consider `CCN(CC)S(=O)(=O)c1ccc(N2CCCC2)c(NS(=O)(=O)c2cccs2)c1`, for which the binding response (% of control) was 103% (inactive).

Turning to `COc1cccc(C(=O)NCCSc2ccc(Br)cc2)c1`, the binding response (% of control) was 16.5% [inhibitor] (active).

Regarding `O=C(CNC(=O)c1ccccc1)NCC(=O)OCC(=O)c1ccccc1` (Bz-Gly-Gly-OPac), the binding response (% of control) was 113% (inactive).

In the case of `Nn1c(SCC(=O)Nc2nccs2)nncc1=O`, the binding response (% of control) is 102% (inactive).

Consider `COc1cccc(C(=O)NNC(=O)c2ccccc2Br)c1`, for which the binding response (% of control) was 99% (inactive).

In the case of `O=C(NC1CC1)c1cccc(Br)c1`, the binding response (% of control) was 102% (inactive).

With `COc1cc(CCC(=O)OCC(=O)Nc2cccc(S(N)(=O)=O)c2)cc(OC)c1OC`, the binding response (% of control) is 91.7% (inactive).

For `CCOC(=O)C1=C(C)NC(=O)N(C(C)=O)C1c1ccc(Cl)cc1` (centres undefined), the binding response (% of control) was 104% (inactive).

On to `CN1CCN(CCCCOc2ccccc2-c2ccccc2)CC1`, for which the binding response (% of control) is 102% (inactive).

For the compound `Cc1ccc2[nH]c(=O)c(CN(CC3COCCO3)C(=O)Nc3ccccc3C)cc2c1` (centres undefined), the binding response (% of control) is 102% (inactive).

For the compound `CCCn1c(NC(=O)C23CC4CC(CC(O)(C4)C2)C3)nc2ccccc21`, the binding response (% of control) was 104% (inactive).

In the case of `COc1ccc(CCC(=O)OCC(=O)Nc2ccc(C)c(S(=O)(=O)N(C)C)c2)cc1`, the binding response (% of control) is 45.2% [inhibitor] (active).

`COCCn1c(C)cc(C(=O)COC(=O)/C=C/c2cccc(OC)c2)c1C`: the binding response (% of control) was 92.8% (inactive).

Take `O=C(COc1ccccc1)N1CCc2ccccc2C1`: the binding response (% of control) is 103% (inactive).

In the case of `Cc1cccc(NC(=S)N2CCCC(c3nc4ccccc4[nH]3)C2)c1` (centres undefined), the binding response (% of control) was 106% (inactive).

Consider `NC(=O)c1ccc(CN2CCC(Cc3ccccc3)CC2)cc1`, for which the binding response (% of control) is 99.1% (inactive).

With `CCOc1ccc(S(=O)(=O)Nc2nccs2)cc1`, the binding response (% of control) is 101% (inactive).

`CN1CCN(S(=O)(=O)c2ccc(N3CCN(S(=O)(=O)c4cccs4)CC3)nc2)CC1`: the binding response (% of control) is 95.4% (inactive).

Consider `CCOC(=O)c1oc2c(CN3CCN(C)CC3)c(O)ccc2c(=O)c1-c1ccc(Br)cc1`, for which the binding response (% of control) was 318% (active).

With `CCn1c(=N)n(CC(=O)c2cccc(OC)c2)c2ccccc21`, the binding response (% of control) is 96.8% (inactive).

On to `COC(=O)Cn1cc(/C=C/[N+](=O)[O-])c2ccccc21`, for which the binding response (% of control) is 102% (inactive).
